Experimental findings from article PMC3218832 are described below.

Test in all cases: protein binding microarray; high values mean tight binding
Conditions in all cases: dsDNA, one strand shown

Experiment [1] deals with RELARELA (p65 homodimer) (Homo sapiens, UniProt Q04206 1-307).
For experiment [2], the target named is p50p50 homodimer (Homo sapiens, UniProt P19838 7-356).
Experiment [3] concerns the target T1, p52p52 homodimer (Homo sapiens, UniProt Q00653 4-332).
T1 sequence: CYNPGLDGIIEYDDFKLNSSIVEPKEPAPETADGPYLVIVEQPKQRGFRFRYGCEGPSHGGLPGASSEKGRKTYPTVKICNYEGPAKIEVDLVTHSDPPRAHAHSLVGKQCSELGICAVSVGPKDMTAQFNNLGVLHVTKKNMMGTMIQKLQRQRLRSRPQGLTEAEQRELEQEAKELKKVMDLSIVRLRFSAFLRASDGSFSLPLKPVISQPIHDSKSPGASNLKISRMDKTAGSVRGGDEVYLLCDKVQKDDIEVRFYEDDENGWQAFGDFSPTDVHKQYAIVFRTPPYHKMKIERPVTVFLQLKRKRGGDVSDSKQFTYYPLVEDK

For experiment [4], the target named is RELA (p65) subunit of heterodimer;p50 subunit (Homo sapiens;Homo sapiens, UniProt Q04206;P19838 1-307;7-356).
Sequence of RELA (p65) subunit of heterodimer;p50 subunit (Q04206 1-307, chain 1 of 2): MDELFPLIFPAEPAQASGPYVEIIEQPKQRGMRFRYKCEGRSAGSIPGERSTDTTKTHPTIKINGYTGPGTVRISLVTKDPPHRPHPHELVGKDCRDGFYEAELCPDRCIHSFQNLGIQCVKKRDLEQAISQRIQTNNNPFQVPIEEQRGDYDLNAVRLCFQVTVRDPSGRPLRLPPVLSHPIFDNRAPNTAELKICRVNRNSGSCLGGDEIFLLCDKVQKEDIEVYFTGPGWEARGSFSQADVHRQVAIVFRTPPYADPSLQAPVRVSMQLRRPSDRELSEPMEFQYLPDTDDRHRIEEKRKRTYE
Sequence of RELA (p65) subunit of heterodimer;p50 subunit (P19838 7-356, chain 2 of 2): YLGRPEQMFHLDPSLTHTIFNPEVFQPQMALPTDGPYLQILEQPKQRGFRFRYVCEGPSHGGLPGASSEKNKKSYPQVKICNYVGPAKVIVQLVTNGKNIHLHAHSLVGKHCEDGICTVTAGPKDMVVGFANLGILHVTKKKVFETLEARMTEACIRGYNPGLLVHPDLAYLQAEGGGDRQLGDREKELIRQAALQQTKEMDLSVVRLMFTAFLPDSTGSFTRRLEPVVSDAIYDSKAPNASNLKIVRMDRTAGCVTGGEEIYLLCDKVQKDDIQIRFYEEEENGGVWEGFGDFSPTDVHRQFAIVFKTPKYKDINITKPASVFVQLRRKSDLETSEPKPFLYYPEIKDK
The target in experiment [5] is RELA (p65) subunit of heterodimer;p52 subunit (Homo sapiens;Homo sapiens, UniProt Q04206;Q00653 1-307;4-332).
Experiment [6] concerns the target RELB subunit;p50 subunit (Homo sapiens;Homo sapiens, UniProt Q01201;P19838 120-401;7-356).
For experiment [7], the target named is T2, RELB subunit;p52 subunit (Homo sapiens;Homo sapiens, UniProt Q01201;Q00653 120-401;4-332).
T2 sequence 1: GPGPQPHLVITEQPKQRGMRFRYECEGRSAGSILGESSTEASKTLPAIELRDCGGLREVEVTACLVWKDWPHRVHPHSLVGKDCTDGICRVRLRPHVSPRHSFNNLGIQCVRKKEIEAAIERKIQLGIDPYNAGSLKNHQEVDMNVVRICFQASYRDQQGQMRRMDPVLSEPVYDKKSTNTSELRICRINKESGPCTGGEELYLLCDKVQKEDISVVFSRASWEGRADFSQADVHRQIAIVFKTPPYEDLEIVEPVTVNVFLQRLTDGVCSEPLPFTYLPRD
T2 sequence 2: T1 sequence

Experiment [8] deals with C-Rel subunit;p50 subunit (Homo sapiens;Homo sapiens, UniProt Q04864;P19838 1-285;7-356).
The target in experiment [9] is T3, C-Rel subunit;p52 subunit (Homo sapiens;Homo sapiens, UniProt Q04864;Q00653 1-285;4-332).
T3 sequence 1: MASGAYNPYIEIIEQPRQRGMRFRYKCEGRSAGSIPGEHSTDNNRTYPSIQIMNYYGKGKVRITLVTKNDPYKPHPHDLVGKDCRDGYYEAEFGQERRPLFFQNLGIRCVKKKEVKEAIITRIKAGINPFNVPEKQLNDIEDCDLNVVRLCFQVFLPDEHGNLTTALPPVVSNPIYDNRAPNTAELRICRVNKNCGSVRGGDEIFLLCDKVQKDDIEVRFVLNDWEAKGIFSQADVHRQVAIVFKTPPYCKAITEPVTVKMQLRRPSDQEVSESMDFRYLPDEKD
T3 sequence 2: T1 sequence

Sequence of p50p50 homodimer (P19838 7-356): as the sequence (P19838 7-356, chain 2 of 2) above
Sequence of RELARELA (p65 homodimer) (Q04206 1-307): as the sequence (Q04206 1-307, chain 1 of 2) above

CAGAAGATCCT: the binding signal in [1] was -1.03 z-score; in [2], -2.16 z-score; in [3] it was -0.765 z-score; in experiment [4] it was -1.33 z-score; in experiment [5] it was -1.13 z-score; in experiment [6], -1.3 z-score. Further, the values for the binding signal in [7], in experiment [8] and in [9] were -1.12 z-score, -1.5 z-score and -1.07 z-score, respectively.
On to AAGAATGTCCC, for which the binding signal in experiment [1] is 1.27 z-score; in [2] it was 0.914 z-score; in experiment [3], 0.691 z-score; in experiment [4], 0.927 z-score; in [5] it was 0.625 z-score; in [6], 0.695 z-score. Also, the binding signal in experiment [7] is 0.54 z-score; in experiment [8], 0.518 z-score; in [9] it was 0.463 z-score.
With GGGTGGCCCCC, the binding signal in [1] was -0.733 z-score; in experiment [2], 0.527 z-score; in experiment [3], 0.796 z-score; in experiment [4] it was 0.639 z-score; in [5], 0.996 z-score; in experiment [6], 0.399 z-score. In addition, the binding signal was determined as 0.74 z-score in [7], 0.773 z-score in [8] and 0.833 z-score in experiment [9].
CAAAGGCTCCT: the binding signal in [1] is -0.998 z-score; in [2], -1.36 z-score; in experiment [3], -0.784 z-score; in [4] it was -1.16 z-score; in experiment [5] it was -1.16 z-score; in experiment [6] it was -1.21 z-score. Further, the binding signal in [7] was -1.07 z-score; in [8], -1.99 z-score; in experiment [9] it was -1.13 z-score.
Consider GGAAGCACCCT, for which the binding signal was -0.312 z-score in experiment [1]; 0.509 z-score in [2]; 0.257 z-score in experiment [3]; 0.415 z-score in experiment [4]; 0.261 z-score in [5]; -0.129 z-score in [6]. Also, the binding signal was 0.214 z-score in experiment [7], 0.0298 z-score in [8] and 0.224 z-score in experiment [9].
In the case of CGGGGGGTCCC, the binding signal in [1] turned out to be 0.448 z-score; in [2] it was 0.975 z-score; in experiment [3] it was 2.05 z-score; in experiment [4], 1.38 z-score; in experiment [5] it was 1.59 z-score; in experiment [6] it was 1.28 z-score. Further, the binding signal was found to be 1.67 z-score in [7], 1.04 z-score in experiment [8] and 1.59 z-score in [9].
As to CGGGGCACCCC, the binding signal in experiment [1] turned out to be 0.313 z-score; in experiment [2], 0.323 z-score; in experiment [3], 1.21 z-score; in experiment [4], 0.7 z-score; in experiment [5], 1.06 z-score; in experiment [6], 0.451 z-score. Further, the results for the binding signal in experiment [7], in experiment [8] and in experiment [9] were 1.1 z-score, 0.899 z-score and 1.43 z-score, respectively.
For the sequence AGAGACACCCC, the binding signal in experiment [1] is -0.871 z-score; in experiment [2], -0.237 z-score; in [3], -0.229 z-score; in experiment [4], -0.459 z-score; in experiment [5], -0.359 z-score; in experiment [6], -0.257 z-score. Further, the binding signal is 0.00668 z-score in experiment [7], -0.227 z-score in experiment [8] and -0.484 z-score in [9].
CGAATCGCCCT: the binding signal was -0.52 z-score in [1]; -1.41 z-score in experiment [2]; -0.603 z-score in experiment [3]; -0.694 z-score in experiment [4]; -0.649 z-score in experiment [5]; -0.752 z-score in [6]. Moreover, the binding signal in [7] is -0.785 z-score; in experiment [8], -0.785 z-score; in experiment [9], -0.657 z-score.
Take CGGAGGTTCCC: the binding signal in [1] was 1.2 z-score; in experiment [2], -0.355 z-score; in experiment [3] it was -0.258 z-score; in [4] it was 0.387 z-score; in experiment [5] it was -0.0508 z-score; in experiment [6] it was -0.291 z-score. For the same sequence, the binding signal in experiment [7] is -0.115 z-score; in experiment [8], 0.126 z-score; in experiment [9], -0.0163 z-score.
Turning to AAGTTGTTCCT, the binding signal in [1] is -0.106 z-score; in experiment [2] it was -1.19 z-score; in experiment [3], -0.438 z-score; in [4] it was -0.58 z-score; in experiment [5], -0.753 z-score; in experiment [6] it was -0.971 z-score. For the same sequence, the binding signal was -0.787 z-score in experiment [7], -0.889 z-score in [8] and -0.685 z-score in experiment [9].
As for GGAATCGTCCC, the binding signal stood at 0.862 z-score in experiment [1]; 0.42 z-score in experiment [2]; 0.582 z-score in [3]; 0.504 z-score in [4]; 0.591 z-score in experiment [5]; 0.29 z-score in [6]. Besides, the binding signal came to 0.267 z-score in [7], 0.649 z-score in experiment [8] and 0.392 z-score in experiment [9].
As to GAGAACTCCCC, the binding signal in experiment [1] is 0.725 z-score; in [2], 1.15 z-score; in experiment [3], 1.06 z-score; in experiment [4] it was 1.34 z-score; in experiment [5], 1.05 z-score; in [6], 1.1 z-score. Also, the binding signal in [7] is 0.794 z-score; in [8], 0.916 z-score; in [9], 0.92 z-score.
With AAGAGATCCCT, the binding signal in [1] is -0.452 z-score; in experiment [2], -0.0204 z-score; in [3] it was -0.142 z-score; in [4] it was -0.376 z-score; in [5] it was -0.411 z-score; in experiment [6] it was 0.117 z-score. Also, the binding signal in experiment [7] is -0.279 z-score; in experiment [8], -0.41 z-score; in [9] it was -0.484 z-score.
With GGAAATCCCCT, the binding signal in [1] was 3.63 z-score; in experiment [2], 1.5 z-score; in experiment [3], 3.23 z-score; in experiment [4], 3.21 z-score; in experiment [5], 3.34 z-score; in [6], 2.45 z-score. For the same sequence, the binding signal in [7] was 3.27 z-score; in experiment [8], 3.04 z-score; in experiment [9], 3.88 z-score.
